These results are taken from ChEMBL document CHEMBL1961873, “Compounds: GSK PKIS; Assays: Nanosyn kinase panel” (2012).

For assay [1], the target named is Fibroblast growth factor receptor 4 (Homo sapiens) (UniProt P22455). As to conditions: at 1 µM.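 Note: reported figure is the averaged percent inhibition of FGFR4, from the GSK PKIS kinase screening panel.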
Assay [2] concerns the target Tyrosine-protein kinase Fgr (Homo sapiens) (UniProt P09769). The note with it: at 0.1 µM.
For assay [3] the target is unchanged. The note with it: at 1 µM.
In assay [4] the target is Vascular endothelial growth factor receptor 1 (Homo sapiens) (UniProt P17948). As to conditions: at 0.1 µM.
Assay [5] has the same target. As to conditions: at 1 µM.
Assay [6] has as its target Receptor-type tyrosine-protein kinase FLT3 (Homo sapiens) (UniProt P36888). As to conditions: at 0.1 µM.
Assay [7] shares this target. As to conditions: at 1 µM.
The subject of assay [8] is T1, Receptor-type tyrosine-protein kinase FLT3 (Homo sapiens), P36888 [D835Y].
T1 sequence (whole entry): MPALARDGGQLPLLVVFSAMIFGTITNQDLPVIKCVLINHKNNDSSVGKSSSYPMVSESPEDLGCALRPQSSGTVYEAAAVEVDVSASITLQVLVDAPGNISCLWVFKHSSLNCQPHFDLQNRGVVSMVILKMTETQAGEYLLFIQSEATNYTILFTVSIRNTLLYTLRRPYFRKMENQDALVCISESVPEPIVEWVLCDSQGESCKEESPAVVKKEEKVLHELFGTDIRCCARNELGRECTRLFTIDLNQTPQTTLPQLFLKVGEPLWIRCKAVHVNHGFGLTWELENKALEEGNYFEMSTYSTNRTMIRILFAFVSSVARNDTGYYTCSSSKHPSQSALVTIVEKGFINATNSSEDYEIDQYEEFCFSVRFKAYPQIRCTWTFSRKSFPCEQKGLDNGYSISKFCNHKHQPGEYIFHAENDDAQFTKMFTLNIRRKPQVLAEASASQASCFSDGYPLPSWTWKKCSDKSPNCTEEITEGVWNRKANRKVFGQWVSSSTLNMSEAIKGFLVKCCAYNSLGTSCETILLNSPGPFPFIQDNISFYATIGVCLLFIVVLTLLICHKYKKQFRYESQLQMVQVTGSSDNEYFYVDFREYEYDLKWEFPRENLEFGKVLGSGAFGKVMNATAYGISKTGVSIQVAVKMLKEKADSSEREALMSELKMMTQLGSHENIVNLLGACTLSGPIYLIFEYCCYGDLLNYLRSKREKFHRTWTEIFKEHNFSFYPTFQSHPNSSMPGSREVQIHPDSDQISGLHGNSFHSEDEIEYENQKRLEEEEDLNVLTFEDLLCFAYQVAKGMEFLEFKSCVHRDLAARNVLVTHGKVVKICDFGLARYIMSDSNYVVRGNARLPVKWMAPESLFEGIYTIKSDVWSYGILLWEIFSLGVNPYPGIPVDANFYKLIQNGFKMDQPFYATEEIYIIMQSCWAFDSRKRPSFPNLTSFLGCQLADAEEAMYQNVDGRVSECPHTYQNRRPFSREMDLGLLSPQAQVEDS
The note with it: at 0.1 µM.

Assay [9] concerns the target Non-receptor tyrosine-protein kinase TYK2 (Homo sapiens) (UniProt P29597). The note with it: at 1 µM.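 Note: values are mean percent inhibition of TYK2 kinase.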
The target of assay [10] is Tyrosine-protein kinase Yes (Homo sapiens) (UniProt P07947). The note with it: at 0.1 µM.
Assay [11] shares this target. As to conditions: at 1 µM.
Assay [12] deals with T2, Tyrosine-protein kinase ZAP-70 (Homo sapiens) (UniProt P43403).
T2 sequence (whole entry): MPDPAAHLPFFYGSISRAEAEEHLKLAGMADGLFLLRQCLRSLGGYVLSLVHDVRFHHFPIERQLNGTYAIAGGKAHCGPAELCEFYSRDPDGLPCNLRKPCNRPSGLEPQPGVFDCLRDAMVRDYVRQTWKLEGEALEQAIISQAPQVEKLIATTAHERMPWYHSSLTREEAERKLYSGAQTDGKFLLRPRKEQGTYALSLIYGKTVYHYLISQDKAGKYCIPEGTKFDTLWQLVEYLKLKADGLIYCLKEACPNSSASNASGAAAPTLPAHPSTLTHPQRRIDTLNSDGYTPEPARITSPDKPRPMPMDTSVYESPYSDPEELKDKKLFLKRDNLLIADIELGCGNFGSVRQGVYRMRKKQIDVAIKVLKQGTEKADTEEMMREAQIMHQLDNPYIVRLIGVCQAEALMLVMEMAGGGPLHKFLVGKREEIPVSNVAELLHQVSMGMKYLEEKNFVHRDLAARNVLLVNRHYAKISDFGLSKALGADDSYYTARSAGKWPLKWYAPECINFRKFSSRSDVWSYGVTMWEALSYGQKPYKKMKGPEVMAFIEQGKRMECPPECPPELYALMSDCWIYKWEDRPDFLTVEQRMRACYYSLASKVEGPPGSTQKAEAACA
As to conditions: at 0.1 µM.

Assay [13] deals with T2, Tyrosine-protein kinase ZAP-70 (Homo sapiens). As to conditions: at 1 µM.
The target in assay [14] is Serine/threonine-protein kinase B-raf (Homo sapiens) (UniProt P15056). The note with it: at 0.1 µM.
Assay [15] has the same target. As to conditions: at 1 µM.
The test system of assay [16] is Serine/threonine-protein kinase B-raf (Homo sapiens), P15056 [V600E]. As to conditions: at 0.1 µM.
For assay [17] the test system is unchanged. The note with it: at 1 µM.
Assay [18] has as its target RAF proto-oncogene serine/threonine-protein kinase (Homo sapiens) (UniProt P04049). The note with it: at 0.1 µM.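 Note: values are mean CRAF kinase inhibition from profiling of the GSK Published Kinase Inhibitor Set.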
Assay [19] has as its target T3, Tyrosine-protein kinase receptor TYRO3 (Homo sapiens) (UniProt Q06418).
T3 sequence (whole entry): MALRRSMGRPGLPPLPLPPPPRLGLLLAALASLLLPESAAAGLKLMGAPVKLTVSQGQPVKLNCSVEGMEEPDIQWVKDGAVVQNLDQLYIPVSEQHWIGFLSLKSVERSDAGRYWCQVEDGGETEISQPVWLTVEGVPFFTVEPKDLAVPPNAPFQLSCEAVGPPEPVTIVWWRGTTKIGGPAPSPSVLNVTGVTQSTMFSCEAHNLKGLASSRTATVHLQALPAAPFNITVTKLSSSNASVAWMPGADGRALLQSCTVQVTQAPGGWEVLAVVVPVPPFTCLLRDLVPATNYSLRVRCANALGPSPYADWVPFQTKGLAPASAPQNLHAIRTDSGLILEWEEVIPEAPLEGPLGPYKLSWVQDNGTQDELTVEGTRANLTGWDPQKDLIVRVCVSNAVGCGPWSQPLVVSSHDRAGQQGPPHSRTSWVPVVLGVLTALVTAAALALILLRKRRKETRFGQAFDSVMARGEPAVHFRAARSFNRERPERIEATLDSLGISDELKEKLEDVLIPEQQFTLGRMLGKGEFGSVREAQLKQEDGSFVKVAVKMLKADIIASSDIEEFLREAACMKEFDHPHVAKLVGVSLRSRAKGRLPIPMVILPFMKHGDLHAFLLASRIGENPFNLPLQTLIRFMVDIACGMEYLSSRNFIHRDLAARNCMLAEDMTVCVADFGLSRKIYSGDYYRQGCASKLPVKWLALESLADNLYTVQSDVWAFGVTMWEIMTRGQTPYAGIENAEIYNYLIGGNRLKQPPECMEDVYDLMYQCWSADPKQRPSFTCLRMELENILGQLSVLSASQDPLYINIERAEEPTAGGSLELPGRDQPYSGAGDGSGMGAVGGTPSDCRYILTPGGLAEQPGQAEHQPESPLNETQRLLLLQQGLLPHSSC
As to conditions: at 0.1 µM.

Assay [20] has as its target T3, Tyrosine-protein kinase receptor TYRO3 (Homo sapiens). The note with it: at 1 µM.

Sequence of Vascular endothelial growth factor receptor 1 (Homo sapiens) (P17948 whole entry): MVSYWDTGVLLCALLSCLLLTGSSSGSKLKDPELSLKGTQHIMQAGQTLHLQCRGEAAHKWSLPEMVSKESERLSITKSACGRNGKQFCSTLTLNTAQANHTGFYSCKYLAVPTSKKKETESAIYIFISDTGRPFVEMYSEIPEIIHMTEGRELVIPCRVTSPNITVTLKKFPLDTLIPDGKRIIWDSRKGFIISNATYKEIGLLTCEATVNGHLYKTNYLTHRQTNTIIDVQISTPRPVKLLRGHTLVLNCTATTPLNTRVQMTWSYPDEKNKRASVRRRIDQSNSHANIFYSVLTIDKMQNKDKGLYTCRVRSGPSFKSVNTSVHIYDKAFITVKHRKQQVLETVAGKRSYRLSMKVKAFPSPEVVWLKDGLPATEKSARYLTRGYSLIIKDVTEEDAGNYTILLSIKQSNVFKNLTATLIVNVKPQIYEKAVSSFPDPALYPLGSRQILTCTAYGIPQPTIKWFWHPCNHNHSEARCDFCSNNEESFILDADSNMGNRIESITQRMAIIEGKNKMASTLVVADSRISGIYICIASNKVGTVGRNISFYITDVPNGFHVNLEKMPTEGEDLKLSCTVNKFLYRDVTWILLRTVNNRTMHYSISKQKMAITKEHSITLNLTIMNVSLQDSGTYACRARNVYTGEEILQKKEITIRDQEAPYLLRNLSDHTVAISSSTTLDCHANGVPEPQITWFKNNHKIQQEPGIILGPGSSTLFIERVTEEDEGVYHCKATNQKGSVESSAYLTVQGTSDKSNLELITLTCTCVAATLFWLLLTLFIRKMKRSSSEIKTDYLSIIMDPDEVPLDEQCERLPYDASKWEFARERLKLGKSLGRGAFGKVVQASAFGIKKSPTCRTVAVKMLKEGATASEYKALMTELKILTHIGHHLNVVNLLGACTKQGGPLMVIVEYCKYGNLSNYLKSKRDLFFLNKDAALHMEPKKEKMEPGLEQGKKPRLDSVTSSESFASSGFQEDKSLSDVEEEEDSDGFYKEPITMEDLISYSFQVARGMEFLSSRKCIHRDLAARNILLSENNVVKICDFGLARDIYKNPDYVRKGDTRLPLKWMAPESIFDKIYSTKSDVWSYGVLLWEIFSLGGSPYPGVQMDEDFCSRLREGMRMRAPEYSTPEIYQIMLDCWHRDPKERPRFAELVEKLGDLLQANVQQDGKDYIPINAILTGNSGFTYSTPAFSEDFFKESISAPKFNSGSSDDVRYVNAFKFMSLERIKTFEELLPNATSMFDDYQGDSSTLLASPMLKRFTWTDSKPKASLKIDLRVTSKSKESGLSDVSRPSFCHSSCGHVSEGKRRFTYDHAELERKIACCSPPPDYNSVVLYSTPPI
Sequence of Non-receptor tyrosine-protein kinase TYK2 (Homo sapiens) (P29597 whole entry): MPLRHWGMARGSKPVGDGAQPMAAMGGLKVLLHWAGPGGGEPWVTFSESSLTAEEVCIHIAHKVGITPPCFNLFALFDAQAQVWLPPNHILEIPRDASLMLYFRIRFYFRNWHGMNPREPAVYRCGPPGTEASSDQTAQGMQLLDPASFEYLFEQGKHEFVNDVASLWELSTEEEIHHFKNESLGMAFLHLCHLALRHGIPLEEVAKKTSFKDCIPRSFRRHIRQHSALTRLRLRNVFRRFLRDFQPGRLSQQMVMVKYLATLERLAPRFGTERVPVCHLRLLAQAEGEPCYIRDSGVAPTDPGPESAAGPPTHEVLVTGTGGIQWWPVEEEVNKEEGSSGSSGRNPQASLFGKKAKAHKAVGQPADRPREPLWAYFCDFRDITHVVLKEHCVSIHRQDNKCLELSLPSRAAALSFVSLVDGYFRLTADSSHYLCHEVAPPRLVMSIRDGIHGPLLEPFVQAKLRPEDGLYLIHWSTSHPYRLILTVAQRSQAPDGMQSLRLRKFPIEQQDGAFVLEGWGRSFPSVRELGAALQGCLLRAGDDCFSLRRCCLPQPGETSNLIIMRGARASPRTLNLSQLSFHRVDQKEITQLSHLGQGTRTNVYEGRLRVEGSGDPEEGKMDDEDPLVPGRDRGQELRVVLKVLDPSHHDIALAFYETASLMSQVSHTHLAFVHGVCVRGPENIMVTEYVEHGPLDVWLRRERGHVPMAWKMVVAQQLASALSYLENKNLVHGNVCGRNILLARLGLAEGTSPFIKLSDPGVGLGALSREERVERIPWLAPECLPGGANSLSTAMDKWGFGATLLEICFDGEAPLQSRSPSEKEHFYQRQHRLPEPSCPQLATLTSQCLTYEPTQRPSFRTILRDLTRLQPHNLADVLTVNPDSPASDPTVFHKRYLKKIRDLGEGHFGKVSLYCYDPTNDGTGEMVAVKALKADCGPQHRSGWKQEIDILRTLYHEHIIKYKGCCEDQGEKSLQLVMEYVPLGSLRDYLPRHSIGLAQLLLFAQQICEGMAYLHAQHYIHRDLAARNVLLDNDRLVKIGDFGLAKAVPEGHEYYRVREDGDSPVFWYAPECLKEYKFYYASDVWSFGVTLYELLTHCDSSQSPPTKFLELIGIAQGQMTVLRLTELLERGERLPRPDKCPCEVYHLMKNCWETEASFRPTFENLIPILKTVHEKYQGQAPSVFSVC
Sequence of Tyrosine-protein kinase Yes (Homo sapiens) (P07947 2-543 limits assumed): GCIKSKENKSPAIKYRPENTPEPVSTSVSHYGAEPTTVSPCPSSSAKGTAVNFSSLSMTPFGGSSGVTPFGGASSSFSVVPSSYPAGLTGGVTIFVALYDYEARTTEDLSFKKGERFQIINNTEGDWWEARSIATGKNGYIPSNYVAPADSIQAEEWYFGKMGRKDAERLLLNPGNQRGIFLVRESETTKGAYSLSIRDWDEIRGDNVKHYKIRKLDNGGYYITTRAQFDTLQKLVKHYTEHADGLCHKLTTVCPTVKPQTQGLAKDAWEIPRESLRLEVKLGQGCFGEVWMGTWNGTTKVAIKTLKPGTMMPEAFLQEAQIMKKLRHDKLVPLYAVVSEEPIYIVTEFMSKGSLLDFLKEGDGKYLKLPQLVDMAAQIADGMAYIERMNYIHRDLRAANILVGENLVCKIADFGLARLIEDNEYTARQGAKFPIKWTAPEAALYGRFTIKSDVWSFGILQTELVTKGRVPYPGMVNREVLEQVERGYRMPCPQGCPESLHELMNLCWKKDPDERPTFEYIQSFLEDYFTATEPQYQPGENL
Sequence of Serine/threonine-protein kinase B-raf (Homo sapiens) (P15056 whole entry): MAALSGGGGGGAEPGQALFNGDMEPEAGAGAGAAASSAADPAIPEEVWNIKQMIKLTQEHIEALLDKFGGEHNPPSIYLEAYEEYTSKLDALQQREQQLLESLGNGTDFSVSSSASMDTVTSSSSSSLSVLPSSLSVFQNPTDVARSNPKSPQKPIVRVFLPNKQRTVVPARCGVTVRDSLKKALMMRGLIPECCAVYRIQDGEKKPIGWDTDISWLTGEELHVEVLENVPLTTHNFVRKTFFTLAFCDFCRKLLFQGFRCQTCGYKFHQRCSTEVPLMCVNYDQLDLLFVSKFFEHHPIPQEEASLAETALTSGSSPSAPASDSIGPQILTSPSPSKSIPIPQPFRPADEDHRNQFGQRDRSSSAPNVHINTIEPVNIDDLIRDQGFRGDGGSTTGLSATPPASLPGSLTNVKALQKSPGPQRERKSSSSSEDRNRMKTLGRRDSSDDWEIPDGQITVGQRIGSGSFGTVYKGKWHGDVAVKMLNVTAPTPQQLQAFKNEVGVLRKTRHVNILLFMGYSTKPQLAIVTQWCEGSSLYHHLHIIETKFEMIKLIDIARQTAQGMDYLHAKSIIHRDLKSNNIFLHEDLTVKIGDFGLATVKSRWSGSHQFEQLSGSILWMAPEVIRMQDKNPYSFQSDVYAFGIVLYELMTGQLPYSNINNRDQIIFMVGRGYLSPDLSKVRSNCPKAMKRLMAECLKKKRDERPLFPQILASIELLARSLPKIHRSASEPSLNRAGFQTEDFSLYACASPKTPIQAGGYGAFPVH
Sequence of Fibroblast growth factor receptor 4 (Homo sapiens) (P22455 22-802 limits assumed): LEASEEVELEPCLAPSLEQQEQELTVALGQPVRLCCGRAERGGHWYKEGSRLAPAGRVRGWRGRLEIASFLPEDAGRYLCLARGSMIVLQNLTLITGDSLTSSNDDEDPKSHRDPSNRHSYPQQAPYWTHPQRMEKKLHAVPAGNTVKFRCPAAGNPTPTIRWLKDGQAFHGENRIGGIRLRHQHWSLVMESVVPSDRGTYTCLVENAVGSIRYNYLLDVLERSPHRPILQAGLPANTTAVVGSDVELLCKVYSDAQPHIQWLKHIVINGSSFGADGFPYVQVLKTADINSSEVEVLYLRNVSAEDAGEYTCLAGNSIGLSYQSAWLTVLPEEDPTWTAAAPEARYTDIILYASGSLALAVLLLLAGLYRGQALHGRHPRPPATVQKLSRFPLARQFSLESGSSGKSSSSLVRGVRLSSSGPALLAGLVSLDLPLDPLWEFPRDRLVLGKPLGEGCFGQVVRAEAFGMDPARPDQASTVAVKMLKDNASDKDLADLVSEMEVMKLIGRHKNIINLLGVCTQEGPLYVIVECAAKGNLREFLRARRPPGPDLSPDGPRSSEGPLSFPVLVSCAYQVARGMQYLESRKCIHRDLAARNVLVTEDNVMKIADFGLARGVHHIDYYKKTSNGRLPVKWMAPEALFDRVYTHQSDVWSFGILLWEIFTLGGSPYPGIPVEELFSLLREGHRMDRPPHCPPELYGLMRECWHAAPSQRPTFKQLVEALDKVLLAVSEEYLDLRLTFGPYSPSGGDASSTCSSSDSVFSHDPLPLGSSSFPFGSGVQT
Sequence of Serine/threonine-protein kinase B-raf (Homo sapiens), P15056 [V600E] (P15056 whole entry V600E): as the sequence (P15056 whole entry) above, with V600E counted along it

`COc1cc2c(cc1Nc1nc(Nc3ccsc3C(N)=O)c3cc[nH]c3n1)N(C(=O)CN(C)C)CCC2`: the inhibition in assay [1] is 1.79%; in [2], 7.89%; in assay [3], 10.7%; in assay [4], -1.61%; in [5], 1.49%; in assay [6], -1.64%. Also, the inhibition in [7] is 1.45%; in assay [8], -8.75%; in [9], -1.13%; in [10], 1.43%; in [11], 2.18%; in assay [12], -0.11%. Further, the inhibition in assay [13] is 1.86%; in assay [14] it was -0.02%; in [15], 1.67%; in assay [16], 0.32%; in assay [17] it was 0.47%; in [18], -0.98%.

For the molecule `NC(=O)c1sc(-n2cnc3cc(C(F)(F)F)ccc32)cc1OCc1ccccc1Br`, the inhibition is -0.34% in assay [1]; 2.13% in assay [2]; 2.99% in [3]; -0.46% in [4]; -0.01% in assay [5]; 0.18% in assay [6]. Moreover, the inhibition is 3.13% in assay [7]; -3.16% in [8]; -3.05% in assay [9]; 1.7% in assay [19]; 2.02% in assay [20]; 2.56% in assay [10]. The inhibition in [11] is 3.46%; in [12], -0.71%; in assay [13], 1.87%; in [14], 3.64%; in assay [15], 2.26%; in assay [16], 1.31%. For the same molecule, the inhibition worked out at 2.01% in [17] and 1.82% in [18].

In the case of `CCn1c(-c2nonc2N)nc2c(C#CC(C)(C)O)ncc(OCC3CCNCC3)c21`, the inhibition in assay [1] is -3.68%; in [2] it was 5.04%; in assay [3] it was 4.9%; in [4] it was 2.92%; in [5], 23.5%; in assay [6], -0.18%. The inhibition in assay [7] turned out to be 4.4%; in [8], 3.83%; in assay [9], 1.52%; in [19] it was 2.77%; in [20], 3.34%; in [10], 2.71%. Moreover, the inhibition was 6.72% in [11]; -3.36% in assay [12]; -3.17% in assay [13]; 4.38% in [14]; 2.78% in [15]; 4.23% in assay [16]. Besides, the values for the inhibition in assay [17] and in assay [18] were 2.64% and 3.07%, respectively.

Consider `Nc1nonc1-c1nc2cnccc2n1C1CCCCC1`, for which the inhibition in assay [1] is -1.15%; in assay [2], -0.56%; in assay [3], 6.63%; in assay [4], -1%; in assay [5], 4.33%; in [6], -0.01%. For the same molecule, the inhibition is 4.32% in [7]; 3.29% in assay [8]; 6.77% in assay [9]; -1.27% in assay [19]; -0.87% in assay [20]; 1.72% in assay [10]. Also, the inhibition in [11] was 3.33%; in assay [12], -2%; in assay [13], -0.79%; in [14], -2.13%; in assay [15], 4.56%; in assay [16] it was -1.6%. Also, the inhibition in assay [17] is 5.12%; in assay [18], 2.21%.

On to `CCn1c(-c2nonc2N)nc2c(C#CCN)ncc(OCCCN)c21`, for which the inhibition in assay [1] was 0.77%; in assay [2] it was 5.41%; in [3], 1.7%; in assay [4], 0.25%; in assay [5], 0.93%; in assay [6], 1.97%. The inhibition in [7] was 0.52%; in assay [8], 2.12%; in assay [9], 5.33%; in assay [19], -0.44%; in [20], 3.68%; in [10], 0.61%. Besides, the inhibition in [11] was 3.6%; in [12], 2.74%; in assay [13], 2.46%; in [14], -4.66%; in assay [15], -4.6%; in assay [16], -5.05%. Besides, the results for the inhibition in assay [17] and in [18] were -3.78% and 2.59%, respectively.

With `NS(=O)(=O)c1ccc(N/C=C2\C(=O)Nc3ccc4ncsc4c32)cc1`, the inhibition in [1] turned out to be 5.81%; in assay [2], 2.87%; in assay [3], 21.6%; in assay [4] it was 7.41%; in assay [5] it was 50.6%; in assay [6], 32.8%. Besides, the inhibition in [7] amounted to 79.5%; in assay [8], 40.4%; in assay [9], 41%; in assay [19], 3.07%; in [20], 24.1%; in assay [10], 2.73%. Moreover, the inhibition in assay [11] is 26.7%; in assay [12], -5.22%; in assay [13], 5.97%; in assay [14], 11%; in assay [15], 41%; in assay [16] it was 9.06%. Also, the inhibition in assay [17] was 37.5%; in assay [18] it was -1.4%.

As for `COc1cccc(-n2ncc3c(N/N=C/c4ccncc4)ncnc32)c1`, the inhibition in assay [1] is 7.56%; in assay [2], 29%; in assay [3] it was 70%; in [4] it was 1.64%; in assay [5] it was 27.6%; in assay [6], 7.06%. In addition, the inhibition turned out to be 28.3% in [7]; 11.5% in assay [8]; 0.71% in [9]; 8.97% in assay [19]; 41.6% in [20]; 26.7% in assay [10]. Moreover, the inhibition in [11] was determined as 73%; in assay [12], 2.84%; in [13], 3.98%; in assay [14], 10.3%; in assay [15] it was 21.5%; in [16], 11%. For the same molecule, the inhibition in assay [17] was 23.1%; in assay [18], -6.75%.
